{"source": "PubChem BioAssay", "note": "A number with no mark means an inactive call. No rule for the calls is given here.", "data": [{"tested_on": "Aerobactin synthetase IucA (Klebsiella pneumoniae hvKP1)", "test": "Biochemical IucA enzyme inhibition primary screen of the Spectrum library (AID 1346200);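 also: 100% = wells without compound and 0% = wells lacking enzyme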", "settings": "malachite green pyrophosphate, A620, at 8 µM, hits give low values", "units": {"activity remaining": "%"}, "values": [{"smiles": "COc1c2ccoc2nc2c(OC)c(OCC(O)C(C)(C)O)ccc12", "note": "(stereo not given)", "activity remaining": 98}, {"smiles": "CC1/C(=N/O)C[C@@H]2C[C@H]1C2(C)C", "note": "(stereo not given in full)", "activity remaining": 110}, {"smiles": "O=C(NC(Cc1cc(=O)[nH]c2ccccc12)C(=O)O)c1ccc(Cl)cc1", "note": "(stereo not given)", "activity remaining": 106}, {"smiles": "O=C(O[C@@H]1Cc2c(O)cc(O)cc2O[C@@H]1c1cc(O)c(O)c(O)c1-c1c([C@H]2Oc3cc(O)cc(O)c3C[C@H]2OC(=O)c2cc(O)c(O)c(O)c2)cc(O)c(O)c1O)c1cc(O)c(O)c(O)c1", "activity remaining": 111}, {"smiles": "C[C@]12CCC3c4ccc(O)cc4CCC3C1CC[C@@H]2O", "note": "(stereo not given in full)", "activity remaining": 125}, {"smiles": "Oc1ccc([C@H]2Oc3cc(O)cc(O)c3C[C@H]2O)cc1", "activity remaining": 113}, {"smiles": "COC(=O)C[C@H]1C2(C)CC34OC5(C)O[C@@]6([C@H](OC)C(OC(=O)C(C)C)[C@]7(C)C(/C(=C(/OC)C(C)C)C(=O)O[C@H]7c7ccoc7)[C@@]6(O5)[C@H](OC)[C@@]3(OC)C2OC(C)=O)[C@]14C", "note": "(stereo not given in full)", "activity remaining": 119}, {"smiles": "C=NC(C(=O)NC1C(=O)N2C1SC(C)(C)C2C(=O)O)c1ccccc1", "note": "(stereo not given)", "activity remaining": 110}, {"smiles": "CC(=O)OC/C=C(\\C)CC/C=C(\\C)CC/C=C(\\C)CC/C=C(\\C)CC/C=C(\\C)CC/C=C(\\C)CC/C=C(\\C)CC/C=C(\\C)CCC=C(C)C", "activity remaining": 120}, {"smiles": "Nc1ccc(C(=O)O)cc1", "activity remaining": 124}, {"smiles": "COc1ccc(-c2c(O)c3c(OC)c4c(cc3oc2=O)OC(C)(C)CC4)cc1", "activity remaining": 99.1}, {"smiles": "O=C(O)c1nc2cc(Cl)c(Cl)cc2[nH]c1=O", "activity remaining": 92.7}, {"smiles": "CC(=O)Oc1ccc2c(c1)CCC1C2CC[C@@]2(C)C1C[C@@H](OC(C)=O)[C@@H]2OC(C)=O", "note": "(stereo not given in full)", "activity remaining": 97.3}, {"smiles": "Nc1ccc(N=Nc2ccccc2)c(N)n1", "activity remaining": 112}, {"smiles": "COC(=O)C1=CO[C@@H](O[C@@H]2O[C@H](CO)[C@@H](O)[C@H](O)[C@H]2O)[C@@H]2[C@@H](C)CC(=O)[C@]12O", "activity remaining": 109}, {"smiles": "COc1ccc(-c2coc3cc(O)ccc3c2=O)c(OC)c1", "activity remaining": 111}, {"smiles": "CCOC(=O)NNc1nncc2ccccc12", "activity remaining": 118}, {"smiles": "CC(=O)O[C@H]1CCC2(C)C3=C(CCC2C1(C)C)[C@]1(C)CCC(C(C)CCC=C(C)C)[C@@]1(C)CC3", "note": "(stereo not given in full)", "activity remaining": 111}, {"smiles": "C=C[C@@](C)(O)CCC1C(=C)CCC2[C@@](C)(CO)CCC[C@]12C", "note": "(stereo not given in full)", "activity remaining": 117}, {"smiles": "Cc1ccc(-c2cc(C(F)(F)F)nn2-c2ccc(S(N)(=O)=O)cc2)cc1", "activity remaining": 95}, {"smiles": "COc1ccc2c(c1)OCC(Cc1ccc(OC)c(OC(C)=O)c1)C2=O", "note": "(stereo not given)", "activity remaining": 113}, {"smiles": "CC1(C)CC[C@]2(C(=O)O)CC[C@]3(C)C(=CCC4[C@@]5(C)CC[C@@H](O)C(C)(C)C5CC[C@]43C)C2C1", "note": "(stereo not given in full)", "activity remaining": 118}, {"smiles": "CC(C)(CO)C(O)C(=O)NCCCO", "note": "(stereo not given)", "activity remaining": 118}, {"smiles": "COc1ccc(-c2coc3cc(O)cc(O)c3c2=O)cc1", "activity remaining": 98.7}, {"smiles": "Cc1ccsc1/C=C/C1=NCCCN1C", "activity remaining": 123}, {"smiles": "Cn1c(=O)c2c(ncn2CC(O)CO)n(C)c1=O", "note": "(stereo not given)", "activity remaining": 104}, {"smiles": "CC1=C2C(O)C(=O)OC3CC4C(C)(C)C(=O)C=C[C@]4(C)C(CC1)[C@]23C", "note": "(stereo not given in full)", "activity remaining": 109}, {"smiles": "CCCCC(=O)Oc1ccccc1C(=O)O", "activity remaining": 85.8}, {"smiles": "CC(=O)Nc1ccc(S(=O)(=O)c2ccc(NC(C)=O)cc2)cc1", "activity remaining": 110}, {"smiles": "COC1=CC(=O)C(O)=C/C1=C\\C=C\\c1ccccc1", "activity remaining": 106}, {"smiles": "COc1ccc(CC(=O)c2ccc(O)cc2O)cc1", "activity remaining": 111}, {"smiles": "CCC(C(N)=O)c1ccccc1", "note": "(stereo not given)", "activity remaining": 119}, {"smiles": "COc1cc(OC)c2c(=O)c(OC)c(-c3ccc(OC)c(OC)c3)oc2c1", "activity remaining": 120}, {"smiles": "COC(=O)c1c(C)cc(O)cc1O", "activity remaining": 89.5}, {"smiles": "N.N.O=C(O)C1(C(=O)O)CCC1.[Pt]", "activity remaining": 94.6}, {"smiles": "CC(C)c1cccc(O)c(=O)c1", "activity remaining": 123}, {"smiles": "C[C@@H]1O[C@@H](O[C@H]2[C@H](Oc3cc(O)c4c(=O)cc(-c5ccc(O)cc5)oc4c3)O[C@H](CO)[C@@H](O)[C@@H]2O)[C@H](O)[C@H](O)[C@H]1O", "activity remaining": 90.6}, {"smiles": "Cc1cc(O)c(C=O)c(O)c1C(=O)O", "activity remaining": 124}, {"smiles": "CC(C)CCCC(C)[C@H]1CCC2C3CC[C@H]4CC(=O)CC[C@]4(C)C3CC[C@@]21C", "note": "(stereo not given in full)", "activity remaining": 102}, {"smiles": "C[C@@H]1CC[C@@]23CCC4(C)[C@@](C=CC5[C@@]6(C)CCC(=O)C(C)(C)C6CC[C@]54C)(OC2=O)C3[C@H]1C", "note": "(stereo not given in full)", "activity remaining": 112}]}]}
